Shown are actives, neighbours in structure and some others; about 1.3% of the full set was active somewhere.
LmPK inh: blocks Leishmania mexicana pyruvate kinase activity. purified LmPK, Kinase-Glo ATP luminescence, 1 h. Potency, µM (doses to about 57.5 µM), for the others: at the highest dose activity change, negative = inhibition, usual class: inhibitors. AID 1721. Q27686. actives 0.37% (n = 290,000)
Target sequence (Q27686 whole entry, looked up): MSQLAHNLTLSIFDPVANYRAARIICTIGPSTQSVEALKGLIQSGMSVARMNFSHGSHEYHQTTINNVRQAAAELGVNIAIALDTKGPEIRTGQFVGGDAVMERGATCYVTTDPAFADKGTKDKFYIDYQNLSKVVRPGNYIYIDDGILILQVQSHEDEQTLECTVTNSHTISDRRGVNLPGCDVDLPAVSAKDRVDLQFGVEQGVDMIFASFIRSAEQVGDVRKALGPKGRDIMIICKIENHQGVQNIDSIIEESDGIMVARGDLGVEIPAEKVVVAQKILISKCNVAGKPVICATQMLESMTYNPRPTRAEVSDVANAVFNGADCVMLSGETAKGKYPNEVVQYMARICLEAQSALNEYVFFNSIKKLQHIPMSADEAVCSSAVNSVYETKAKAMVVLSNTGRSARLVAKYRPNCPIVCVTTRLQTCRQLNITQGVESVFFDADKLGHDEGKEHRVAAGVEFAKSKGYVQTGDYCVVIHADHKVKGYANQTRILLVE
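Kinase-Glo luminescence read after 1 h RT reaction of 0.1 nM LmPK with 0.5 mM PEP and 0.1 mM ADP. Activity scaled between uninhibited and enzyme-free controls.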
VACV Venus inh: inhibitors of vaccinia virus (Venus reporter) | AID 720580 | Potency, µM (top dose mostly 36.5 µM), without a hit: at the highest dose activity change, negative = inhibition, most hits filed as inhibitors | actives 0.46% (n = 330,000) | Vaccinia virus Venus reporter expression, fluorescence; calls by dose curve; tested in A549 cells; further: nearly all actives have a fitted effect of over 30% in size
Vaccinia mCherry: inhibitors of vaccinia virus infection (mCherry reporter signal). Vaccinia virus mCherry reporter infection, fluorescence. Potency, µM (highest dose often 36.5 µM), inactives show at the highest dose activity change, negative = inhibition, actives largely listed as inhibitors. actives 0.63% (n = 310,000); calls by dose curve; tested in A549 cells; further: nearly all actives have a fitted effect of over 35% in size
Tb PYK inh: T. brucei pyruvate kinase inhibition. Q57TT1. TbPYK enzyme, Kinase-Glo Plus ATP luminescence, 45 min. Potency, µM (top dose mostly 76.8 µM), for the others: at the top dose activity, negative = inhibition, actives largely listed as inhibitors. actives 0.12% (n = 410,000); further: nearly all actives have a fitted effect of over 50% in size
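Screened from lowest to highest concentration, compounds were pinned into TbPYK/substrate mixtures, and ADP (130 uM final) was added. Plates sat at room temperature for 45 min prior to Kinase-Glo Plus detection by luminescence.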
RE007 growth inh: less growth of the S. pombe RE007 Vpr strain. S. pombe RE007 Vpr strain, BacTiter-Glo ATP luminescence, 24 h. Potency, µM (series often up to 92.2 µM), for inactives: at the top dose activity change, negative = less growth, usual class: inhibitors. actives 0.21% (n = 360,000). AID 651644; active means well fitted falling curve with a large enough effect; inconclusive means small, poorly fitted or top-dose-only effect; inactive means no such curve, though single readings can be large or run the other way; further: nearly all actives have a fitted effect of over 50% in size
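Fission yeast strain RE007, carrying one chromosomally integrated HIV-1 vpr copy, was seeded at OD 0.01 in PMG+AL medium with 23 nL pinned compound. After 24 h at 30 °C and 99% humidity, viability was read by BacTiter-Glo luminescence.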
AMA1-RON2 inh: disrupts binding of P. falciparum AMA1 to RON2 | AlphaScreen AMA1-biotinylated RON2 peptide binding | Potency, µM (series often up to 58.2 µM), for inactives: top-dose activity change, negative = inhibition, actives largely listed as inhibitors | actives 0.2% (n = 360,000);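 further: 0% = vehicle wells and -100% = peptide control; nearly all actives have a fitted effect of over 45% in size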
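AMA1 (3D7) with his tag at 25 nM final met compounds first, then biotinylated RON2 peptide at 25 nM; detection used donor plus acceptor beads, 10 µg/mL apiece, read by AlphaScreen after 30 min at room temperature.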
Active calls of the source: *; i = inactive; ? = inconclusive; / = no result shown; [ ] = dose if it differs, or a comment. Unless noted, the call rests on the fitted dose curve; in most records, active means well fitted curve in the direction sought with a large enough effect; inconclusive means small, poorly fitted or top-dose-only effect, or another doubt; inactive means no such curve, though single readings can be large; an effect the other way counts as inactive or inconclusive. Unless noted, on the % scale 0 is the no-effect control and ±100 the full control effect; potency means the concentration at half of the fitted maximal effect.

SMILES	LmPK inh	VACV Venus inh	Vaccinia mCherry	Tb PYK inh	RE007 growth inh	AMA1-RON2 inh
CCOC(=O)c1c(N2C(=O)C=CC2=O)sc(C)c1C	?	?	?	25.1µM*	12.6µM*	-1.3%
COCCNC(=O)c1c[nH]c2ccc(S(=O)(=O)N3CCc4ccccc43)cc2c1=O	1.1%	5.62µM*	?	-2.7%	4.2%	6.6%
COC(=O)c1ccccc1S(=O)(=O)N1CCc2nc(-c3ccccc3)c3c(c2C1)CO[C@@H](C)C3	1.9%[11.5 µM]	/	/	/	/	/
CCCN1CCc2cc(O)cc3c2C1Cc1ccc(O)c(O)c1-3 (centres undefined)	/	-11.4%	i	/	/	/
O=C(NCC1Cc2cccc(-c3cncnc3)c2O1)C1CC1 (centres undefined)	/	0.3%	-3.4%	/	/	/
C=CCn1c(CSc2nc3ccccc3s2)n[nH]c1=S	?	-9.1%	/	4.47µM*	5.0%	31.4%
CCN(C)c1cc2c(c3c1ccn3C)C1CCC2C1 (centres undefined)	/	3.6%	0.2%	-8.3%	-20.1%	?
C[C@@H]1CN(Cc2ccc3c(c2)CN(C(=O)CCc2nc4ccc(F)cc4[nH]2)CCO3)C[C@H](C)O1	/	5.7%	-7.9%	/	/	/
OCC1OC(OC2C(CO)OC(OC3C(CO)OC(O)C(O)C3O)C(O)C2O)C(O)C(O)C1O (centres undefined)	/	/	/	0.0%	/	/
Cc1oc(=O)c(NC(=O)c2ccccc2)cc1C(=O)c1ccccc1	-12.1%	/	/	-19.9%	20µM*	13.8%
O=Nc1ccc(NOC(=O)c2ccc(Br)cc2)cc1	-25.0%	/	/	/	/	/
COc1cccc(C(C[N+](=O)[O-])c2c(C)[nH]n(-c3ccccc3)c2=O)c1 (centres undefined)	9.9%	-7.9%	-1.3%	-6.7%	?	3.8%
N#CC(c1cccc(Cl)c1)c1ccc2c(C(F)(F)F)cc(C(F)(F)F)nc2n1 (centres undefined)	-23.7%	2.24µM*	/	-20.0%	?	?
COc1cccc(-n2nc(C#N)c(Cl)cc2=O)c1	-4.3%	17.8µM*	?	0.5%	?	-22.0%
C=CCN1CCc2cccc3c2[C@H]1Cc1ccc(O)c(O)c1-3	1.58µM*	-8.7%	?	?	?	-7.1%
Cc1cnc(NC(=O)c2cccs2)s1	-1.6%	-12.7%	-11.8%	-11.2%	2.1%	34.0%
Cn1ccnc1C1CCCCN1C(=O)CN1Cc2ccccc2OC(c2ccccc2F)C1 (centres undefined)	/	-6.7%	-14.6%	/	/	/
Cc1ccccc1C(=O)O/N=C(\N)c1ccccc1	-75.0%	-2.0%	0.3%	?	-17.2%	9.2%
Cc1ccccc1/C(N)=N/OC(=O)c1ccc(F)cc1	15.8µM*	1.5%	-3.0%	-11.7%	-9.7%	12.6%
CCSC(=O)N=Nc1ccc(O)cc1	/	6.4%	-10.6%	-12.5%	15.8µM*	-18.0%
CCN(C(=O)c1cc2c(=O)oc3ccccc3c2s1)c1ccccc1F	/	-7.4%	-8.8%	-3.5%	/	/
C=CCn1c(-c2ccccc2)c[nH]c1=S	12.6µM*	/	/	?	11.3%	28.5%
O=C1/C(=C\c2ccc(Cl)c(Cl)c2)CN(C(=O)CCN2CCOCC2)C/C1=C/c1ccc(Cl)c(Cl)c1	/	11.2µM*	?	-6.3%	?	-3.9%
Cc1[nH]n(-c2ccccc2)c(=O)c1C(C[N+](=O)[O-])c1ccc(Br)cc1 (centres undefined)	3.6%	-21.0%	/	-10.7%	10µM*	-9.3%
S=c1[nH]nc(-c2ccc(Cl)cc2)n1/N=C/c1ccco1	-6.7%	/	/	3.98µM*	1.4%	85.7%
COc1ccc(-c2csc(N(CCCN(C)C)C(=O)c3ccccc3Cl)n2)cc1	/	?	11.2µM*	3.3%	-15.3%	-4.7%
O=C(C[N+]1(CC#Cc2ccccc2)CCCCC1)c1ccc(Cl)cc1	9.5%	?	10µM*	3.1%	-9.2%	13.0%
COCCCNC(=O)c1c[nH]c2ccc(S(=O)(=O)N3CCc4ccccc43)cc2c1=O	7.7%	?	?	6.6%	23.0%	-3.1%
CC(=O)c1ccc(F)c(-c2cc(C)cc3c2OC(CNC(=O)c2ccnn2C)C3)c1 (centres undefined)	/	?	-12.1%	/	/	/
